Data on twelve compounds can be found in PubChem BioAssay (NCATS).

Structures are written as SMILES. Where “and” joins values, the source holds several entries; their conditions need not be identical. Identical values can stand only once. Results filed as inconclusive are left out. Calls of active or inactive are those of the source. Unless noted, calls come from the whole dose curve; as a rule, active = well fitted curve in the direction sought with a large enough effect; inconclusive = small, poorly fitted or top-dose-only effect, or another doubt; inactive = no such curve, though single readings can be large; an effect the other way counts as inactive or inconclusive.

The nature of test [1]: S16 Schwann cell viability assay (CellTiter-Glo assay) (AID 624031).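 Note: native untransfected S16 rat Schwann cells; cellular ATP luminescence as a viability measure; plate controls were DMSO-treated cells for no effect and cell-free wells for full effect; nearly all actives have a fitted effect of over 70% in size.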 The method in brief: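 Cells were seeded at 500-750 per well in phenol red-free DMEM with 10% FBS and left overnight. Compounds or DMSO were pinned in, incubation ran 24 h at 37 °C/5% CO2, then CellTiter-Glo reagent was added and luminescence measured.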
The nature of test [2]: S16 Schwann cell PMP22 intronic element firefly luciferase assay (AID 624032). Note: nearly all actives have a fitted effect of over 30% in size. Note: potency is the fitted concentration of half-maximal effect. The method in brief:
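Luciferase reporter of PMP22 intronic-element expression in stably transfected S16 rat Schwann cells, read by ONE-Glo luminescence after 24 h compound exposure at 37 C. Activity scaled between DMSO (0%) and positive-control PTC124; concentration-effect curves quality-classified.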

The nature of test [3]: qHTS of Trypanosoma Brucei Inhibitors: LOPAC Validation (AID 624147). Note: 0% is about no effect. The method in brief: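 Quantitative HTS: titrated library compounds versus trypanosomal pyruvate kinase in TEA buffer (pH 7.2) containing KCl, MgCl2, BSA and Tween-20. Reactions were initiated with ADP, 130 uM final. Kinase-Glo Plus luminescence was read after 45 min at RT.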
For test [4], the target named is Glucagon-like peptide 1 receptor (Homo sapiens) (UniProt P43220). Description: qHTS of GLP-1 Receptor Agonists: LOPAC Validation (AID 624148).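 Note: luminescence from a luciferase reporter switched on by cAMP; 0% is about no effect; higher luminescence signal means agonism.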 The method in brief:
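Agonism scored as increased luciferase luminescence driven by cAMP in HEK293 clones carrying GLP-1R. Cells settled 12 hours, received compound for 4-6 hr at 37 deg C, 5% CO2, and were read after 12 min detection reagent at RT.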

Test [5] is described as follows: qHTS of Nrf2 Activators: LOPAC Validation (AID 624149). Note: 0% is about no effect. The method in brief: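 Luminescence read-out of ARE-luciferase activation: AREc32_Fluc cells treated with compounds for 24 hr at 37 deg C, then lysed with Steady-Glo for 30 min at room temperature before reading.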
A short description of test [6]: S16 Schwann cell PMP22 intronic element beta-lactamase assay (AID 624044; calls by dose curve; note: nearly all actives have a fitted effect of over 15% in size; note: potency is the fitted concentration of half-maximal effect). The method in brief: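 Rat S16 Schwann cells with beta-Lac driven by a PMP22 intronic element, compound-treated 24 h at 37 °C. LiveBLAzer FRET B/G read: 460 nm normalized to potassium clavulanate vs DMSO; 535 nm FRET as viability; concentration-effect curves classified.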
Test [7] is described as follows: HTS Assay for Allosteric Antagonists of the Human D2 Dopamine Receptor: Hit Validation in HTRF (AID 624455). Note: potency is the fitted concentration of half-maximal effect.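 Note: stable D1 dopamine receptor cell line scored for blocking the D1 response.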 The method in brief: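 First, antagonism was screened by calcium flux in a force-coupled, inducible Hek293 Trex D2 line challenged with EC80 dopamine. Hits then went into an HTRF assay in cells stably expressing D1, testing inhibition of the D1 response.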

A short description of test [8]: qHTS assay for small molecule agonists of the antioxidant response element (ARE) signaling pathway (AID 651741; active = well fitted activation curve with a large enough effect in the signal ratio; the % refers to the signal ratio; note: potency is the fitted concentration of half-maximal effect; for activation: % of control where 0% means no effect). The method in brief:
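Quantitative HTS in HepG2 cells stably expressing an ARE-beta-lactamase reporter; 16 h compound exposure at 37 C, followed by 2 h room-temperature incubation with LiveBLAzer B/G FRET substrate and fluorescence measurement.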

A short description of test [9]: qHTS assay for small molecule activators of the p53 signaling pathway (AID 651743; active = well fitted activation curve with a large enough effect in the signal ratio, not every such curve was filed as active; the % refers to the signal ratio; note: % of control where 0% means no effect). To be noted: HCT-116 p53RE-bla, beta-lactamase FRET ratio, 16 h; activation: stronger effect = higher value. The method in brief: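 Read-out is fluorescence intensity from the LiveBLAzer B/G FRET substrate, added for 2 hours at room temperature after HCT-116 p53RE-bla cells had been incubated with compounds for 16 hours at 37 C.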

Test [10] has as its target Tumor necrosis factor (Homo sapiens) (UniProt P01375). Put plainly: qHTS assay to identify small molecules that stimulate Tumor Necrosis Factor-alpha (TNF-alpha) secretion (AID 651757; active = well fitted curve in the direction sought with a large enough effect in the signal ratio; the % refers to the signal ratio; note: 0% is about no effect). The method in brief:
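Read-out is HTRF, a TR-FRET sandwich of cryptate- and XL665-labeled anti-TNF-alpha antibodies detecting cytokine secreted by THP-1 cells. Cells had been incubated with test compounds at 37 C for 17 hrs beforehand.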

Test [11] is described as follows: qHTS assay for small molecule activators of the nuclear factor-kappa B (NF-kB) signaling pathway (AID 651749; active = well fitted activation curve with a large enough effect in the signal ratio; the % refers to the signal ratio; note: % of control where 0% means no effect). The following applies: NF-kB-bla ME-180 cells, beta-lactamase FRET ratio, 16 h; stronger effect = higher value. The method in brief: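 Readout: beta-lactamase reporter driven by an NF-kB response element, detected fluorescently as loss of FRET. Cells were the ME-180 line, treated 16 hr at 37C with pin-transferred compound.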

Test [12] can be described thus: Cytotoxicity counterscreen for NFkB agonists and antagonists (AID 624476).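 Note: cells exposed to compound for 48 hours; % is set by controls: 0 for no effect and ±100 for the full control effect.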
A short description of test [13]: qHTS Assay for Identification of Small Molecule Agonists for NFkB Signaling Pathway. (AID 624478).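 Note: compounds tested together with TNF alpha at its EC50 of 10 pM; 0% is about no effect.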 The method in brief:
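ME-180 cervical carcinoma, stable NFkB-RE beta-lactamase reporter; 1000 cells/well, overnight attachment; cpd + TNF alpha 10 pM final, 5 h 37 C; LiveBLAzer 2 h RT; FRET 460/530 nm, ex 405 nm.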

Test [14] is described as follows: qHTS Assay for Identification of Small Molecule Antagonists for NFkB Signaling Pathway. (AID 624479; calls by dose curve;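 note: pathway stimulated with TNF alpha; % is set by controls: 0 for no effect and ±100 for the full control effect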).
Test [15] is described as follows: Cell Proliferation Assay against the TMD8 Cell Line (AID 651645).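 Note: cells exposed to compound for 48 h before reading.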 To be noted: TMD8 DLBCL cell line proliferation/viability; at 46.1 µM (top of the series). The method in brief:
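Viability by CellTiter-Glo after 48 h compound exposure of 500 log-phase TMD8 cells per well (RPMI, 5% FBS). Percent activity scaled between DMSO (100%) and 9.2 uM final bortezomib (0%).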

A short description of test [16]: Cell Proliferation Assay against the HBL1 Cell Line (AID 651646).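 Note: cells exposed to compound for 48 h before reading.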 The following applies: HBL1 DLBCL cells; at 46.1 µM (top of the series). The method in brief:
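Luminescent ATP read-out (CellTiter-Glo) after 48 h compound exposure of HBL1 cells at 37 °C; percent activity was scaled between DMSO as 100% and 9.2 uM bortezomib (final) as 0%.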

Test [17] can be described thus: Cell Proliferation Assay against the TMD8 Cell Line (Caspase readout at 16 hrs) (AID 651712). Note: potency is the fitted concentration of half-maximal effect. The method in brief:
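Apoptotic response of TMD8 cells was judged from caspase 3/7 activation following a 16 hour compound incubation at 37 °C. Luminescent signal was converted to percent activity, with DMSO set as 0% and 9.2 uM final bortezomib as 100%.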

The nature of test [18]: Cell Proliferation Assay against the TMD8 Cell Line (Caspase readout at 8 hrs) (AID 651713). The method in brief:
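Seed log-phase TMD8 cells, add compound by pin tool, incubate 8 h at 37C under 5% CO2, equilibrate to room temperature, add Caspase-Glo, wait 15 min, read luminescence; percent activity uses DMSO and 9.2 uM bortezomib controls.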

Test [19] can be described thus: qHTS assay for small molecule disruptors of the mitochondrial membrane potential - 1 hr assay (AID 651754; calls by dose curve; note: % is set by controls: 0 for no effect and ±100 for the full control effect; nearly all actives have a fitted effect of over 35% in size). The method in brief:
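HepG2, 2,000 cells/well, overnight attachment; cpd or DMSO 1 hr, 37C/5% CO2; Mito-MPS dye 30 min, 37C; fluorescence monomer (490/535) and aggregate (540/590).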

Test [20] in a line: qHTS assay for small molecule disruptors of the mitochondrial membrane potential - 5 hr assay (AID 651755; calls by dose curve; note: % is set by controls: 0 for no effect and ±100 for the full control effect; nearly all actives have a fitted effect of over 40% in size). The method in brief:
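HepG2, 2,000 cells/well, overnight attach; cpd or DMSO 5 hr, 37C/5% CO2; Mito-MPS 30 min 37C; fluor 490/535 + 540/590 nm.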

Chain of Tumor necrosis factor (Homo sapiens) (P01375 whole entry, looked up): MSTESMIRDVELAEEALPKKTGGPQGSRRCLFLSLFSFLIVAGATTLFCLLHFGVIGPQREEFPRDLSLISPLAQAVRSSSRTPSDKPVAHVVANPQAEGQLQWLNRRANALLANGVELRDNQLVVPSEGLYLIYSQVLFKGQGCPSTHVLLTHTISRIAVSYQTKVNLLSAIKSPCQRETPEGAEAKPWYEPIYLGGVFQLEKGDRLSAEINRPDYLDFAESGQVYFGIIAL
Chain of Glucagon-like peptide 1 receptor (Homo sapiens) (P43220 whole entry, looked up): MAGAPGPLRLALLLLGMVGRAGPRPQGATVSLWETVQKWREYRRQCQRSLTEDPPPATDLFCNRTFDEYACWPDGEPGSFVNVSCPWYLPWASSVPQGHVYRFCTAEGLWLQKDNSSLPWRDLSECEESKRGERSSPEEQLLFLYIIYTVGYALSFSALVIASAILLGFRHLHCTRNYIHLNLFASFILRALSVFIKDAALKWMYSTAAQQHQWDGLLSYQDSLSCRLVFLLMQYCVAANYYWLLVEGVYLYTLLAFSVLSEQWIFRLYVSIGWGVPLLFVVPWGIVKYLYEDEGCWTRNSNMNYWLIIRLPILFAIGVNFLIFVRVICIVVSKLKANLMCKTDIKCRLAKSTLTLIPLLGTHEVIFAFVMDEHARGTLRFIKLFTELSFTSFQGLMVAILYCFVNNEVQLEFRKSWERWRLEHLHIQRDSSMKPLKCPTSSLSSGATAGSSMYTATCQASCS

With `COc1ccc(C(CN(C)C)C2(O)CCCCC2)cc1` (stereo not drawn), the Potency entry in test [1] and in [2] was “inactive” in each case. Further, the compound was called inactive in [3], in [4] and in [5].
With `CC[C@@H](CO)NC(=O)[C@@H]1C=C2c3cccc4[nH]cc(c34)C[C@H]2N(C)C1`, the Potency entry in test [1] and in [6] was “inactive” in each case. The compound was classed as inactive in test [3], in test [4] and in test [5]. In addition, in test [7], the Potency is 5.2 nM (active).
On to `Oc1ccccc1-c1ccccc1`, for which the Potency result in test [1] and in test [2] was “inactive” each time. In addition, the Potency in test [8] is 54.5 µM (active) and 398 µM (active) and 30.6 µM (active). In test [9], the activation was -2.94% (inactive) and -3.63% (inactive) and -0.39% (inactive). Also, the result in test [10] was inactive.
`Oc1cc(Cl)ccc1Oc1ccc(Cl)cc1Cl`: the Potency result in [1], in [2] and in test [6] was “inactive” throughout. Further, in test [8], the Potency is 54.5 µM (active). For the same compound, the activation in test [11] is 2.77% (inactive).
In the case of `CC(CCc1ccccc1)NC(C)C(O)c1ccc(O)cc1` (stereo not drawn), the Potency result in test [1] and in [7] was “inactive” in each case. The compound was classed as inactive in test [3] and in [5].
For `O=c1[nH]c2ccccc2n1CCCN1CCC(n2c(=O)[nH]c3cc(Cl)ccc32)CC1`, the Potency in test [2] is 36100 nM (active). The call in test [3], in [4] and in [5] was inactive. In test [7], the Potency entry was “inactive”.
As for `Cn1c(CCCC(=O)O)nc2cc(N(CCCl)CCCl)ccc21`, the Potency result in [1], in test [12], in test [14], in [17] and in test [18] was “inactive” in each case. In addition, in test [2], the Potency was 1020 nM (active). Moreover, the compound was called inactive in test [13]. In addition, the viability (% of control) in [15] came out at 95.4%. In addition, the viability, percent of control in test [16] came out at 108%.
With `NCC(CC(=O)O)c1ccc(Cl)cc1` (stereo not drawn), the Potency entry in test [1], in test [2] and in [7] was “inactive” each time. The compound was called inactive in [3], in test [4] and in test [5].
As to `CCCC(C)(COC(N)=O)COC(=O)NC(C)C` (stereo not drawn), the Potency result in test [1], in test [2], in test [7] and in test [8] was “inactive” each time. In addition, the compound was called inactive in test [3], in [4], in [5] and in test [10]. For the same compound, the activation in test [9] is 1.85% (inactive) and -3% (inactive).
`COc1cc([C@@H]2c3cc4c(cc3[C@H](O)[C@H]3COC(=O)[C@H]23)OCO4)cc(OC)c1OC`: the results for the Potency in [2], in test [6] and in test [17] were 12.8 nM (active), 22.4 nM (active) and 3.7 nM (active), respectively. For the same compound, in test [12], the Potency result was “inactive”.
As to `C[C@]12C/C(=C/O)C(=O)C[C@@H]1CC[C@@H]1[C@@H]2CC[C@@]2(C)[C@H]1CC[C@]2(C)O`, the Potency entry in test [1], in test [6], in test [19] and in [20] was “inactive” each time. For the same compound, the Potency in test [8] was 6.86 µM (active) and 7.5 µM (active). The activation in test [9] is 23.1% (inactive). Also, in [10], the compound was called inactive.
`COc1cc2c(c(OC)c1OC)-c1ccc(OC)c(=O)cc1[C@@H](NC(C)=O)CC2`: the Potency is 102 nM (active) in test [2], 89.1 nM (active) in test [6] and 0.075 µM (active) in test [8].
